The values that follow come from PubChem BioAssay (NCI).

This is part of a sample that, as a whole, favours compounds with a hit. Of some 83,000 tested, about 20% had one in any assay.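 How to read the values: 0–100, growth inhibition (40 = 60% inhibited); 0, no net growth; -100 to 0, cell death (-40 = 40% of starting cells died; -100 = all dead).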 A number with no mark means an inactive call. Active and inactive are the calls of the source. The calls were made as follows: active = growth percent below 10; inactive = the rest.

In the test the test system is MDA-MB-468 breast. Nature of the test: NCI-60 one-dose screen, 48 h (100 = growth as untreated, 0 = no growth, -100 = all killed). The settings on record: 10 µM unless noted.
Turning to `O=C(Nc1ccc2c(ccn2Cc2ccccn2)c1)c1cnccn1`, the growth is 103%.

Consider `CC1(C)CC(=O)c2c(ccc(C(=O)C[C@@H](N)CO)c2N)O1`, for which the growth was 5.3% (active).

Take `COc1cc(C)cc2oc3oc(=O)c(-c4csc(-c5cc6ccccc6oc5=O)n4)cc3c(=O)c12`: the growth is 102%.

As to `Cn1cc(-c2nc(-c3c[nH]c4ccncc34)cs2)c2cc(Br)ccc21`, the growth is -71.8% (active).

As for `C=CCn1c(-c2nc3ccc(C(=C(C#N)C#N)c4ccccc4)cc3[nH]2)cc2cc(Br)ccc21`, the growth is 42.6%.

Take `COc1cc(N=Nc2cc(Cc3ccc(N(C)C)cc3)c(N)cc2N(C)C)c2ncccc2c1`: the growth is -54.8% (active).

For `O=Cc1cc2ccccc2nc1Nc1nccs1`, the growth was 57.2%.

Take `O=C(NN(C(=O)c1ccccc1)c1cccs1)c1ccccc1`: the growth was 103%.

Regarding `Cn1cc(-c2nonc2-c2c[nH]c3ccc(Br)cc23)c2cc(Br)ccc21`, the growth was 21%.

With `CC1=C[C@H]2c3c(c(O)c(O)c4oc5cc(O)ccc5c(=O)c34)[C@H](c3cc(O)c(O)c4oc5cc(O)ccc5c(=O)c34)[C@H]2C(C)(C)C1`, the growth is 34.3%.

Take `Cn1nc(Nc2ccccc2)c(C(=O)NN)c1N`: the growth is 100%.

Take `CN(C)c1ccc(/C=C2/C=C(c3ccccc3)OC2=O)cc1`: the growth is -8.42% (active).

On to `COc1ccc(/C(=C2\O[C@@H]([C@H](O)CO)[C@H]3OC(C)(C)O[C@@H]23)c2cc(OC)c(OC)c(OC)c2)cc1O`, for which the growth was 107%.

On to `O=C(Oc1ccc(CO[N+](=O)[O-])cc1)c1ccccc1`, for which the growth was -67.7% (active).
